Among all 39,000 compounds or so, about 3,300 (8.5%) were called active. The list comes from a sample in which actives are over-represented; it also holds similar structures and randomly drawn compounds.
Test system: HepG2
Test: cytotoxicity call (relative viability < 0.9)
Conditions: 10 µM

SMILES | cytotoxicity call
C[C@@H]1CN([C@H](C)CO)C(=O)c2cc(NS(=O)(=O)c3cccs3)ccc2O[C@H]1CN(C)S(C)(=O)=O | inactive
C[C@@H]1CN([C@H](C)CO)C(=O)c2cc(NC(=O)Nc3ccc(C(F)(F)F)cc3)ccc2O[C@@H](C)CCCCO[C@H]1CN(C)C(=O)Nc1ccc(F)cc1 | active
C[C@H](CO)N1C[C@H](C)[C@@H](CN(C)Cc2ccc(C(=O)Nc3ccccc3N)cc2)Oc2ccc(NC(=O)Nc3ccc(F)cc3)cc2C1=O | inactive
C[C@H](CO)N1C[C@H](C)[C@H](CN(C)C(=O)CN2CCOCC2)Oc2cc(C#Cc3cccc(F)c3)ccc2S1(=O)=O | inactive
C[C@H](CO)N1C[C@H](C)[C@@H](CN(C)Cc2ccc(C(=O)Nc3ccccc3N)cc2)Oc2c(NS(=O)(=O)c3ccc(Cl)cc3)cccc2C1=O | inactive
COc1ccc(S(=O)(=O)Nc2ccc3c(c2)C(=O)N([C@H](C)CO)C[C@@H](C)[C@H](CN(C)CC2CCCCC2)OCCCC[C@@H](C)O3)cc1 | inactive
C[C@@H]1CN([C@H](C)CO)C(=O)c2cc(NS(=O)(=O)c3ccc(Cl)cc3)ccc2O[C@H]1CN(C)Cc1ccc(C(F)(F)F)cc1 | inactive
C[C@H](CO)N1C[C@H](C)[C@@H](CN(C)S(=O)(=O)c2cccs2)Oc2ccc(NC(=O)Cc3ccccc3)cc2C1=O | inactive
O=C1c2ccccc2[C@@]2(Cc3ccccc3N(Cc3ccccc3)C2=O)[C@H](c2ccc(CO)cc2)N1Cc1ccccc1C(F)(F)F | inactive
COc1cc(C(=O)OCCN2CCCN(CCOC(=O)c3cc(OC)c(OC)c(OC)c3)CC2)cc(OC)c1OC | inactive
C[C@@H]1CCCCO[C@@H](CN(C)Cc2ccc(C(F)(F)F)cc2)[C@@H](C)CN([C@@H](C)CO)C(=O)c2cc(NS(=O)(=O)c3ccc(Cl)cc3)ccc2O1 | inactive
C[C@@H]1CN([C@@H](C)CO)C(=O)c2cc(NC(=O)Nc3ccc(F)cc3)ccc2O[C@@H](C)CCCCO[C@@H]1CN(C)Cc1ccccc1 | active
COc1ccc2c3c(n(c2c1)C)[C@H](CO)N(C[C@]13CCN(CC1)C(=O)c1ccccc1F)C(=O)Nc1ccccc1F | inactive
COc1ccc(S(=O)(=O)Nc2ccc3c(c2)C(=O)N([C@@H](C)CO)C[C@H](C)[C@H](CN(C)CC2CCCCC2)OCCCC[C@H](C)O3)cc1 | inactive
O=C(C[C@H]1CC[C@@H]2[C@H](COC[C@H](O)CN2S(=O)(=O)c2ccc(Oc3ccccc3)cc2)O1)NCCN1CCCCC1 | inactive
COCC#Cc1ccc([C@H]2[C@@H](CO)N3C(=O)CN(C(=O)C4CCOCC4)C[C@@H]23)cc1 | inactive
O=C(C[C@H]1CC=CC[C@H](Cc2ccc(F)cc2)C(=O)OC[C@@H](Cc2c[nH]c3ccccc23)NC1=O)NCCO | inactive
Cc1ccc(S(=O)(=O)Nc2ccc3c(c2)C(=O)N([C@H](C)CO)C[C@H](C)[C@@H](CN(C)C(=O)Nc2ccc(F)cc2)OCCCC[C@H](C)O3)cc1 | active
C=CC[C@H](CC(=O)NCCO)C(=O)N[C@H](COC(=O)[C@@H](CC=C)CC(=O)OC(C)(C)C)c1ccccc1 | inactive
COc1ccc(Br)cc1S(=O)(=O)NC(=O)/C=C/c1ccccc1Cc1ccc2ccccc2c1 | inactive
C[C@@H]1CCCCO[C@@H](CN(C)S(=O)(=O)c2cn(C)cn2)[C@@H](C)CN([C@H](C)CO)C(=O)c2cc(N(C)C)ccc2O1 | inactive
Cc1ccc(-c2ccc3c(c2)O[C@H](CN(C)C(=O)Nc2ccc(C(F)(F)F)cc2)[C@H](C)CN([C@@H](C)CO)S3(=O)=O)cc1 | inactive

SMILES | cytotoxicity call
C[C@@H]1CN([C@@H](C)CO)C(=O)c2cc(NC(=O)Nc3ccc(C(F)(F)F)cc3)ccc2O[C@@H](C)CCCCO[C@@H]1CN(C)S(=O)(=O)c1cccs1 | inactive
C[C@@H]1CN([C@@H](C)CO)C(=O)c2cc(NC(=O)Nc3ccc4c(c3)OCO4)ccc2O[C@@H]1CN(C)Cc1ccc(Oc2ccccc2)cc1 | active
O=C(N[C@@H]1CC[C@H](CCn2cc(C3(O)CCCC3)nn2)O[C@H]1CO)C1CCOCC1 | inactive
C[C@H](CO)N1C[C@H](C)[C@H](CN(C)Cc2ccc(-c3ccccc3)cc2)Oc2ccc(NC(=O)Nc3cccc4ccccc34)cc2CC1=O | inactive
COc1ccc(S(=O)(=O)N(C)C[C@H]2OCCCC[C@@H](C)Oc3ccc(NS(=O)(=O)c4cn(C)cn4)cc3C(=O)N([C@@H](C)CO)C[C@@H]2C)cc1 | inactive
O=C(C[C@@H]1CC[C@@H](NS(=O)(=O)c2ccccc2)[C@@H](CO)O1)NCc1ccncn1 | inactive
COCCNC(=O)C[C@H]1CC[C@@H](NS(=O)(=O)c2ccc(C)cc2)[C@H](CO)O1 | inactive
C/C(C[P+](c1ccccc1)(c1ccccc1)c1ccccc1)=N\NC(=O)CCCCCC(=O)Nc1ccccc1O | inactive
Cc1ccc(S(=O)(=O)N(C)C[C@H]2Oc3c(NC(=O)NC(C)C)cccc3C(=O)N([C@@H](C)CO)C[C@@H]2C)cc1 | inactive
C[C@@H]1CCCCO[C@H](CN(C)C(=O)Nc2ccccc2)[C@@H](C)CN([C@@H](C)CO)C(=O)c2cc(NS(=O)(=O)c3ccc(Cl)cc3)ccc2O1 | active
CC(C)NC(=O)N(C)C[C@H]1Oc2ccc(NS(=O)(=O)c3ccccc3)cc2C(=O)N([C@@H](C)CO)C[C@@H]1C | inactive
C[C@@H]1CN([C@@H](C)CO)C(=O)Cc2cc(NC(=O)Nc3cccc4ccccc34)ccc2O[C@@H]1CN(C)Cc1ccc2c(c1)OCO2 | active
C[C@H]1CN([C@@H](C)CO)C(=O)Cc2cc(NC(=O)c3ccncc3)ccc2O[C@@H]1CN(C)S(=O)(=O)c1cccs1 | inactive
CC(C)C(=O)O | inactive
C[C@@H]1CN([C@@H](C)CO)C(=O)c2cc(NS(=O)(=O)c3ccc(Cl)cc3)ccc2O[C@@H](C)CCCCO[C@H]1CN(C)CC1CCCCC1 | inactive
Cc1ccc(S(=O)(=O)N(C)C[C@@H]2Oc3ncc(C#CCC(C)C)cc3C(=O)N([C@H](C)CO)C[C@@H]2C)cc1 | inactive
COc1ccc(S(=O)(=O)N(C)C[C@@H]2Oc3ccc(NS(=O)(=O)c4ccccc4)cc3CC(=O)N([C@@H](C)CO)C[C@H]2C)cc1 | active
CC(=O)N[C@@H]1CC[C@H](CCNC(=O)C2CC2)O[C@H]1CO | inactive
C[C@H]1CN([C@@H](C)CO)C(=O)c2cc(NS(C)(=O)=O)ccc2O[C@H]1CN(C)S(C)(=O)=O | inactive
NC(=O)NCCC[C@H](N)C(=O)O | inactive
O=C(CN1CCNCC1)c1ccc(F)cc1 | inactive
COc1ccc2c(C)cc(=O)oc2c1 | inactive

SMILES | cytotoxicity call
C[C@@H]1CN([C@@H](C)CO)C(=O)c2cc(NS(C)(=O)=O)ccc2O[C@H]1CN(C)C(=O)Nc1ccc(C(F)(F)F)cc1 | inactive
C[C@@H]1CN([C@@H](C)CO)C(=O)c2cc(NC(=O)Nc3ccccc3)ccc2O[C@@H]1CN(C)C(=O)Nc1ccc(C(F)(F)F)cc1 | inactive
Cc1ccc(S(=O)(=O)Nc2ccc3c(c2)CC(=O)N([C@H](C)CO)C[C@@H](C)[C@@H](CN(C)Cc2ccc(-c4ccccc4)cc2)O3)cc1 | active
C[C@@H]1CN([C@H](C)CO)C(=O)Cc2cc(NC(=O)C3CC3)ccc2O[C@H]1CN(C)Cc1ccc2c(c1)OCO2 | inactive
C[C@H](CO)N1C[C@H](C)[C@H](CN(C)Cc2ccc(C(=O)Nc3ccccc3N)cc2)Oc2c(NS(=O)(=O)c3cn(C)cn3)cccc2C1=O | inactive
COc1ccc(C(=O)Nc2cccc(CN3C(=O)[C@@]4(O[C@@H](CC(=O)N(CCO)Cc5ccccc5)[C@H]([Si](C)(C)c5ccc(OC)cc5)[C@H]4C)c4ccccc43)c2)cc1 | active
CNC(=O)C[C@H]1CC[C@H]2[C@@H](COC[C@H](O)CN2C(=O)Nc2ccc3c(c2)OCO3)O1 | inactive
COc1ccc(CN(C)C[C@H]2OCCCC[C@@H](C)Oc3ccc(NC(=O)Nc4ccccc4)cc3C(=O)N([C@H](C)CO)C[C@H]2C)cc1 | active
C[C@H](CO)N1C[C@H](C)[C@H](CN(C)Cc2ccc(Oc3ccccc3)cc2)Oc2ccc(NC(=O)CCC(F)(F)F)cc2C1=O | inactive
CO[C@H](CN(C)C(=O)c1ccc2c(c1)OCO2)[C@H](C)CN([C@@H](C)CO)S(=O)(=O)c1ccc(C)cc1 | inactive
O=C(N[C@@H](c1ccccc1)c1ccc2ccccc2n1)C1CCN(Cc2cccc(C(F)(F)F)c2)CC1 | inactive
Cc1noc(C)c1NC(=O)N(C)C[C@H]1Oc2ccc(NS(=O)(=O)c3ccccc3)cc2CC(=O)N([C@@H](C)CO)C[C@@H]1C | inactive
C[C@@H]1CN([C@H](C)CO)C(=O)c2c(c3ccccc3n2C)-c2ccccc2CO[C@@H]1CN(C)C(=O)Nc1cccc(C(F)(F)F)c1 | active
CC(C)NC(=O)N(C)C[C@H]1Oc2ccc(NC(=O)Cc3ccccc3)cc2CC(=O)N([C@H](C)CO)C[C@@H]1C | inactive
C[C@@H]1CN([C@H](C)CO)C(=O)c2cc(NC(=O)Cc3ccccc3)ccc2O[C@H]1CN(C)Cc1ccc(Oc2ccccc2)cc1 | active
C[C@@H]1CCCCO[C@@H](CN(C)Cc2ccccc2)[C@H](C)CN([C@H](C)CO)C(=O)c2cc(NC(=O)Nc3ccc4c(c3)OCO4)ccc2O1 | inactive
COc1ccc(NC(=O)Nc2ccc3c(c2)CC(=O)N([C@@H](C)CO)C[C@@H](C)[C@H](CN(C)Cc2ccc(Oc4ccccc4)cc2)O3)cc1 | active
C[C@@H]1CN([C@H](C)CO)C(=O)Cc2cc(NS(=O)(=O)c3ccccc3)ccc2O[C@H]1CN(C)Cc1ccc(-c2ccccc2)cc1 | inactive
O=C1CN(S(=O)(=O)Cc2ccccc2)C[C@@H]2[C@H](c3ccc(C#Cc4ccc(F)cc4)cc3)[C@H](CO)N12 | inactive
Cc1ccc(S(=O)(=O)Nc2ccc3c(c2)C(=O)N([C@@H](C)CO)C[C@H](C)[C@@H](CN(C)Cc2ccc(Cl)c(Cl)c2)O3)cc1 | inactive

— the antibiotic and cytotoxicity screens of Wong et al. (2023)
